The results in this text go back to the supplement of paper PMC11006884.

Targets with a hit are over-represented here; the source holds about 6,500 in all. About 2% of all pairs of compound and target were hits. Values without a mark were called inactive.

UniProt O14893, sequence (O14893 whole entry, looked up): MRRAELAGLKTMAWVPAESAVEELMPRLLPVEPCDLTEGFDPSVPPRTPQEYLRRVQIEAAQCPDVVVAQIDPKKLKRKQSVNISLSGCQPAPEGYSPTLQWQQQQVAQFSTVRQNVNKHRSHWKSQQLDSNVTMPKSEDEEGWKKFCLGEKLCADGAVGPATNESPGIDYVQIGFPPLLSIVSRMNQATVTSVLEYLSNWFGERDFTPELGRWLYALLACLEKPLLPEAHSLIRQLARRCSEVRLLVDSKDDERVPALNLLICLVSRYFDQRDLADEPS
UniProt O75439, sequence (O75439 whole entry, looked up): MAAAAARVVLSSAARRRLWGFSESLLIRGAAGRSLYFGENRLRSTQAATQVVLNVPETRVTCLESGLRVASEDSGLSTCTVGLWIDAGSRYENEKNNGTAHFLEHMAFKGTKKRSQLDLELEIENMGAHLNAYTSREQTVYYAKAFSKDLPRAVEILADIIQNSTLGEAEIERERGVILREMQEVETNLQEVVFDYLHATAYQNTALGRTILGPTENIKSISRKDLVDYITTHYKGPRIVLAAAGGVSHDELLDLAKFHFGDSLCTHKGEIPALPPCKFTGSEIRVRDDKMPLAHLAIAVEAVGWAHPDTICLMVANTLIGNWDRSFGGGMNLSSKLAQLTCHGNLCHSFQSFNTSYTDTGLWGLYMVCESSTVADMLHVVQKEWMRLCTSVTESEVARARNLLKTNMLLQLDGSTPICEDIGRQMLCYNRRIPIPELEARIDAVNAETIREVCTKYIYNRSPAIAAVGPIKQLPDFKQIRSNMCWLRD
UniProt O60763, sequence (O60763 whole entry, looked up): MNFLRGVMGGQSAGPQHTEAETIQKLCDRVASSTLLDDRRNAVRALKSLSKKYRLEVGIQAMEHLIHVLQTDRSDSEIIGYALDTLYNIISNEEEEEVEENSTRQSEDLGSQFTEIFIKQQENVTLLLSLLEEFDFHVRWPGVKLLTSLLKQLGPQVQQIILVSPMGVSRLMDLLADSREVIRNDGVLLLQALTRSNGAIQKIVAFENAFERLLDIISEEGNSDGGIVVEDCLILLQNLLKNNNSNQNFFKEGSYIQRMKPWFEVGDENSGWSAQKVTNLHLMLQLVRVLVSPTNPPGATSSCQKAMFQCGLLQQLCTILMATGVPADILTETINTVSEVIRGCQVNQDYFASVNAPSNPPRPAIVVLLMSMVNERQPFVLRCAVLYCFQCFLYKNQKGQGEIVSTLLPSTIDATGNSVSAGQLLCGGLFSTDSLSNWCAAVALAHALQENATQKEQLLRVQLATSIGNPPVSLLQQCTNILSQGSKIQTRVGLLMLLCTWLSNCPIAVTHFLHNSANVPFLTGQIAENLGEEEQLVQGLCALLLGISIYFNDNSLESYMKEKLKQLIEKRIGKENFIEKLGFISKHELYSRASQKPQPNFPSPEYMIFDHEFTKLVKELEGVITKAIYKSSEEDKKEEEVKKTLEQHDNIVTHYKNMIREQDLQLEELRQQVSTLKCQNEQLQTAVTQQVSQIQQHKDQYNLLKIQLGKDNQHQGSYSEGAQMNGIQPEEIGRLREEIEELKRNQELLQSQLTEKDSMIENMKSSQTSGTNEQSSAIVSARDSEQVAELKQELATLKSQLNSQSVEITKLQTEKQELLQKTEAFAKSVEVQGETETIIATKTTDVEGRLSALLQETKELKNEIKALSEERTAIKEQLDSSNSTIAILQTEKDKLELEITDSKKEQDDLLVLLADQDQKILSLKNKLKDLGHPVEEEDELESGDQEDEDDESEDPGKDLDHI
UniProt O43719, sequence (O43719 whole entry, looked up): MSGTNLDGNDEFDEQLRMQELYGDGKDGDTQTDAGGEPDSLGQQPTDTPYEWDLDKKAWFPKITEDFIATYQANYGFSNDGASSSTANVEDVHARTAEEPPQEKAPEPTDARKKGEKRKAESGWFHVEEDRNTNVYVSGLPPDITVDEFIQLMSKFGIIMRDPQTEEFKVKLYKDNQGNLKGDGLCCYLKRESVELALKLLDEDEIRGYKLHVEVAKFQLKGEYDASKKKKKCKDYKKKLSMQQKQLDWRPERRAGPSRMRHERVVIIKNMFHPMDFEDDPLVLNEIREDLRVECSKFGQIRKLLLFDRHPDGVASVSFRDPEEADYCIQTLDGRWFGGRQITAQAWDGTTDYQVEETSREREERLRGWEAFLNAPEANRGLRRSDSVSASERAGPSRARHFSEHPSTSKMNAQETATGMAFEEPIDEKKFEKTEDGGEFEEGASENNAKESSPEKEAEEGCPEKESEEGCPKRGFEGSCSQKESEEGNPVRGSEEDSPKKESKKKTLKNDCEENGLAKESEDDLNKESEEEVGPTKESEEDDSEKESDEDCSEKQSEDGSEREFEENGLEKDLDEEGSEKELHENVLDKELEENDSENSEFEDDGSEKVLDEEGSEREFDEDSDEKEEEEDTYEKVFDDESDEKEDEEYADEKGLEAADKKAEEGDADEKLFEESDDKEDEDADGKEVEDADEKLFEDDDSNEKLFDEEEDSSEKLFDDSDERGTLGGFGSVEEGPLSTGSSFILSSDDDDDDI
UniProt O15226, sequence (O15226 whole entry, looked up): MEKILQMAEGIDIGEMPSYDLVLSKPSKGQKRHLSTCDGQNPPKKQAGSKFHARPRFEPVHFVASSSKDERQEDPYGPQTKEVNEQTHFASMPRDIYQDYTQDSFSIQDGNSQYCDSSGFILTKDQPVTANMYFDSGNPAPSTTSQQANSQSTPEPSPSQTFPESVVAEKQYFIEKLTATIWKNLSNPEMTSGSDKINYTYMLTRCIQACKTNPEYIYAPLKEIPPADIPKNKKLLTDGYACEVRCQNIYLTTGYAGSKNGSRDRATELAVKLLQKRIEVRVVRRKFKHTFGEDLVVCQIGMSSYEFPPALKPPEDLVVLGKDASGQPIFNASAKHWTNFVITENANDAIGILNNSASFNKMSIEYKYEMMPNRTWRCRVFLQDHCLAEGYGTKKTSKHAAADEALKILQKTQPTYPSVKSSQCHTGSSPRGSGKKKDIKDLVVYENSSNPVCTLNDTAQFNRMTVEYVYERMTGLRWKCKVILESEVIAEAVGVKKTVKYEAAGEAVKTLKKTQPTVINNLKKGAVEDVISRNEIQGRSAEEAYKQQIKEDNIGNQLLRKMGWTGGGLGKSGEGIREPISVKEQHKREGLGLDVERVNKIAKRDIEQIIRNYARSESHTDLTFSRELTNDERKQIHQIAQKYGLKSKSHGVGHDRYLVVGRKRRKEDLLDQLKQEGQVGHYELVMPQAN
UniProt O94885, sequence (O94885 whole entry, looked up): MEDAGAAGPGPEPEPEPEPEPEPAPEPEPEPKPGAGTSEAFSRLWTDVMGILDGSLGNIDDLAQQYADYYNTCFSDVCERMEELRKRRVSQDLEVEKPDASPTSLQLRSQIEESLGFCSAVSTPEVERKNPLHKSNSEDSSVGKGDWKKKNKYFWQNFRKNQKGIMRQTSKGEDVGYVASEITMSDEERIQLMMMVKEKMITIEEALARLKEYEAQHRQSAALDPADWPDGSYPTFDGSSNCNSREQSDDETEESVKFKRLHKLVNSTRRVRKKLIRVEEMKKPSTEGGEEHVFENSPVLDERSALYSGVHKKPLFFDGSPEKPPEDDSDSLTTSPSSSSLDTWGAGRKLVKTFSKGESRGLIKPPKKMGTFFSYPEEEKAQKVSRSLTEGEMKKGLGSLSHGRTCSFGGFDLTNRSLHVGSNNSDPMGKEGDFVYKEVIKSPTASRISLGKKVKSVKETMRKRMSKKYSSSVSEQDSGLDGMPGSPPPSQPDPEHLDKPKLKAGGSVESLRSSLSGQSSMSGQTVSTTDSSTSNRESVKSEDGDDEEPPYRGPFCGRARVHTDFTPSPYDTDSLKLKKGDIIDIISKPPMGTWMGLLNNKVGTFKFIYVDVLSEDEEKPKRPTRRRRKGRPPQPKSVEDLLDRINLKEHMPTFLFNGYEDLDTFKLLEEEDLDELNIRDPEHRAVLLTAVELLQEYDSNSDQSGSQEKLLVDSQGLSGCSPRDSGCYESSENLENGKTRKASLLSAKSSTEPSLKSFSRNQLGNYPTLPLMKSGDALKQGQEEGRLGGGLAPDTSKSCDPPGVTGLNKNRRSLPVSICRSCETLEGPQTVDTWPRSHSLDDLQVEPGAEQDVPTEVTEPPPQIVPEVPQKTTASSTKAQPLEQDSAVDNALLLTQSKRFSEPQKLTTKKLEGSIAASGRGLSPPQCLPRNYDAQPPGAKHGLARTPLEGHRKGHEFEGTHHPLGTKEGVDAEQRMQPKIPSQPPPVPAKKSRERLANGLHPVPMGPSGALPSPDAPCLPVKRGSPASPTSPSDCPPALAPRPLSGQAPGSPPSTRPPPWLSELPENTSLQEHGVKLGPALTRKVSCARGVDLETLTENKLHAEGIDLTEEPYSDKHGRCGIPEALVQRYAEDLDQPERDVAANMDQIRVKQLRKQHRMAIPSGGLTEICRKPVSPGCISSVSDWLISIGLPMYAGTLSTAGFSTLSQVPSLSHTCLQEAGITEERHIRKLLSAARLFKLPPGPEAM
UniProt O00425, sequence (O00425 whole entry, looked up): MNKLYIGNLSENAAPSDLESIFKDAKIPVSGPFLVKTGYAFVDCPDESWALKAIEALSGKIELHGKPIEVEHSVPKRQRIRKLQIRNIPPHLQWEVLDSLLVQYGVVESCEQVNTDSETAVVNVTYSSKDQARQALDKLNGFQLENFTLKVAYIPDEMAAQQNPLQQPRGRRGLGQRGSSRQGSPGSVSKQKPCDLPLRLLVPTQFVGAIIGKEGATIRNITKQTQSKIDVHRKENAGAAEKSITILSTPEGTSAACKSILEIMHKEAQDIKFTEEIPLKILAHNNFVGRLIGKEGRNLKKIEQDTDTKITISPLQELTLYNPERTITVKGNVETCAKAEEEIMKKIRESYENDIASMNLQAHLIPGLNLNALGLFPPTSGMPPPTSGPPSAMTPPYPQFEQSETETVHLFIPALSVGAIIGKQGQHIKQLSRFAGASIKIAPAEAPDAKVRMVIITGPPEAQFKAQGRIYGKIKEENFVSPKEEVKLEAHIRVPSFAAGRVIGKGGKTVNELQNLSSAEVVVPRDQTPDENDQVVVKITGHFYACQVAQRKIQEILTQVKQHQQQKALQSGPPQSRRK

Compound in this experiment: COC(=O)C#Cc1ccccc1 [methyl 3-phenylpropiolate]
As to the kind of experiment: log2 ratio of iodoacetamide-alkyne labeling of the cysteine site, DMSO over compound (competition); higher = stronger covalent engagement of the cysteine by the compound, active = 1 or more. The conditions noted are these: 500 µM; treatment time 1 h; system: HEK293T cell lysate. The procedure, abridged: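 Three replicates, each with duplicate channels, were prepared from HEK293T lysate (2 mg/mL) treated with vehicle or electrophile at 500 µM for 1 h at ambient temperature. Iodoacetamide alkyne was then applied for 1 h, and samples were clicked to sCIP-TMT reagents, pooled, trypsin-digested overnight at 37 °C, enriched on streptavidin, acid-eluted and analysed on Orbitrap Eclipse LC-MS/MS with FAIMS, with FragPipe quantification. The log2 competition ratio per cysteine is the mean control-channel divided by the mean compound-channel reporter intensity. Cysteines quantified in only one replicate were left out.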
Take FLNB C2556 (UniProt O75369): the “log2 ratio of iodoacetamide-alkyne labeling” value (from here on “log2 ratio”) is 0.079.
For the target UniProt O94822_C186, the “log2 ratio” value is -0.317.
For EXOC5 C111 (UniProt O00471), the “log2 ratio” value was 0.297.
As for WDR46 C456 (UniProt O15213), the “log2 ratio” value was 0.493.
In the case of NVL C550 (UniProt O15381), the “log2 ratio” value was -0.302.
Under FANCG C417 (UniProt O15287) stands 0.36.
For the target UniProt O00148_C62, the “log2 ratio” value was 0.591.
For the target GEMIN2 C63 (UniProt O14893), the “log2 ratio” value is 0.211.
Under POLRMT C119 (UniProt O00411) stands 1.22 (active); under PSIP1 C204 (UniProt O75475), 0.31; under PFAS C270 (UniProt O15067), 0.115.
As for DDX3X C128 (UniProt O00571), the “log2 ratio” value was 0.406.
Turning to PMPCB C419 (UniProt O75439), the “log2 ratio” value is 0.112.
With KATNA1 C491 (UniProt O75449), the “log2 ratio” value is 0.112.
With O15320_C147 (UniProt Q96PC5+O15320) the figure was -0.197; with TRAFD1 C482 (UniProt O14545), 1.55 (active); with PSMD11 C289 (UniProt O00231), 0.253.
Regarding FLNB C455 (UniProt O75369), the “log2 ratio” value is 1.24 (active).
With USO1 C303 (UniProt O60763) the figure was 0.712; with HTATSF1 C471 (UniProt O43719), 1.14 (active); with PJA2 C224 (UniProt O43164), 0.22.
On to AP3D1 C137 (UniProt O14617), for which the “log2 ratio” value is 0.262.
With UniProt O14628_C178 the figure was 1.09 (active).
Under NVL C192 (UniProt O15381) stands 0.306.
Under PRPF6 C698 (UniProt O94906) stands 0.0824.
WASL C431 (UniProt O00401): the “log2 ratio” value was 1.06 (active).
Take NKRF C37 (UniProt O15226): the “log2 ratio” value was 1.02 (active).
Turning to ZZEF1 C2466 (UniProt O43149), the “log2 ratio” value was -0.132.
Take UniProt O43303_C535: the “log2 ratio” value was 0.837.
For UniProt O00567_C52, the “log2 ratio” value is 0.482.
In the case of PGP C297 (UniProt A6NDG6), the “log2 ratio” value was 1.17 (active).
Regarding GTPBP1 C669 (UniProt O00178), the “log2 ratio” value was 1.13 (active).
In the case of DNM1L C361 (UniProt O00429), the “log2 ratio” value was 0.736.
With PGRMC2 C159 (UniProt O15173) the figure was 0.159.
Take IGF2BP3 C546 (UniProt O00425): the “log2 ratio” value is 0.284.
With PRPF4 C237 (UniProt O43172), the “log2 ratio” value is 1.42 (active).
Regarding SASH1 C406 (UniProt O94885), the “log2 ratio” value was 1.19 (active).
With UniProt O15042_C291 the figure was 1 (active).
With PRKRA C106 (UniProt O75569) the figure was 1.07 (active).
